The record followed here is PubChem BioAssay (NCI).

Structures are written as SMILES. About 83,000 compounds went through this panel and 20% of them were active in at least one assay; those are over-represented in the sample as a whole.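 Cell lines were cultured in 96-well plates, exposed to a single compound concentration, and assessed for percent growth 48 hours later.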 Unmarked numbers belong to inactive results. Calls of active or inactive are those of the source. Rule for the calls: active = growth percent below 10; inactive = the rest.

Among the test systems are NCI-H226 lung; HOP-62 NSCLC; NCI-H460 lung; HOP-92 NSCLC; NCI-H522 lung; A549/ATCC NSCLC; 786-0 renal; COLO 205 colon; DU-145 prostate; K-562 leukemia; MALME-3M melanoma; MDA-MB-231 breast; RXF 393 renal; SF-268 CNS; SF-295 CNS; SF-539 CNS; UACC-257 melanoma; M14 melanoma; HCT-15 colon; NCI-H322M lung.
What all share (test): NCI-60 one-dose screen, 48 h (100 = growth as untreated, 0 = no growth, -100 = all killed)
What all share (details): 10 µM unless noted

Take `COc1ccc(Cc2nn(CC(=O)N/N=C/c3ccc(Cl)cc3)c(=O)c3c(C)noc23)cc1`: the growth was 69.8% with NCI-H226 lung; 70.4% in the experiment on HOP-62 NSCLC; 64.9% with NCI-H460 lung; 89.5% in the experiment on HOP-92 NSCLC; 74.4% with NCI-H522 lung; 46% in the experiment with A549/ATCC NSCLC. The growth was 52.6% in the experiment with 786-0 renal; 102% with COLO 205 colon; 93% in the experiment with DU-145 prostate; 96.3% in the experiment with K-562 leukemia; 95% with MALME-3M melanoma; 76.2% in the experiment on MDA-MB-231 breast. Moreover, the growth in the experiment with RXF 393 renal is 77.7%; with SF-268 CNS, 83.9%; with SF-295 CNS, 69.3%; in the experiment with SF-539 CNS it was 58.7%; in the experiment with UACC-257 melanoma it was 90.9%; in the experiment on M14 melanoma, 89.9%. Also, in the experiment with HCT-15 colon, the growth was 88.3%.
For the compound `COc1ccc(-c2nn3c(-c4ccccc4F)nnc3s2)cc1`, the growth with NCI-H226 lung is 89.4%; in the experiment on NCI-H322M lung it was 75%; with HOP-62 NSCLC it was 67.5%; in the experiment with NCI-H460 lung, 30%; with HOP-92 NSCLC, 76.9%; in the experiment on A549/ATCC NSCLC, 56.6%. For the same compound, the growth is 72.5% in the experiment on 786-0 renal; 41.6% with COLO 205 colon; 72.2% in the experiment on DU-145 prostate; 18.7% in the experiment with K-562 leukemia; 66.1% in the experiment with MALME-3M melanoma; 41.1% in the experiment on MDA-MB-231 breast. Further, the growth in the experiment on RXF 393 renal is 68.4%; in the experiment on SF-268 CNS it was 74.2%; in the experiment with SF-295 CNS, 58.5%; in the experiment on SF-539 CNS, 59.3%; in the experiment on UACC-257 melanoma, 86.4%; with M14 melanoma, 34.8%. The growth in the experiment on HCT-15 colon is 31.5%.
For the compound `CC1=C(C)C(=O)C(Nc2ccccc2)=C(Cl)C1=O`, the growth is 96.9% in the experiment with NCI-H226 lung; 92.6% in the experiment with HOP-62 NSCLC; 95.7% in the experiment with NCI-H460 lung; 46% in the experiment on HOP-92 NSCLC; 83.5% in the experiment with NCI-H522 lung; 99.8% with A549/ATCC NSCLC. For the same compound, the growth was 99.2% in the experiment with 786-0 renal; 107% with COLO 205 colon; 101% in the experiment on DU-145 prostate; 15.9% in the experiment on K-562 leukemia; 108% in the experiment on MALME-3M melanoma; 15.4% in the experiment with MDA-MB-231 breast. For the same compound, the growth in the experiment on RXF 393 renal is 96.8%; in the experiment with SF-268 CNS, 95.4%; in the experiment on SF-295 CNS it was 102%; in the experiment with SF-539 CNS, 95.4%; in the experiment on UACC-257 melanoma, 90.3%; in the experiment on M14 melanoma, 95.9%. The growth in the experiment on HCT-15 colon is 94.2%.
Take `N#Cc1c(-c2ccc(Cl)cc2)nc2c(-c3ccccc3)c(Nc3ccccc3)nn2c1N`: the growth in the experiment on NCI-H226 lung is 41.5%; with HOP-62 NSCLC it was 57.5%; with NCI-H460 lung it was -8.88% (active); with HOP-92 NSCLC, 35.2%; in the experiment with A549/ATCC NSCLC, 29.5%; in the experiment on 786-0 renal, 25.1%. The growth was 63.6% in the experiment on DU-145 prostate; 67.3% with K-562 leukemia; 79.9% in the experiment with MALME-3M melanoma; 26% in the experiment with MDA-MB-231 breast; 78.8% in the experiment on RXF 393 renal; 82.4% in the experiment with SF-268 CNS. Besides, the growth with SF-295 CNS is 46%; with SF-539 CNS, 80.6%; in the experiment with UACC-257 melanoma it was 105%; in the experiment with M14 melanoma it was 70.1%; in the experiment with HCT-15 colon, 67.2%.
As to `Clc1ccc2c(NCCCn3ccnc3)c3oc4ccccc4c3nc2c1`, the growth with NCI-H226 lung was 51.4%; in the experiment on HOP-62 NSCLC, 65.9%; in the experiment on NCI-H460 lung, -7.61% (active); in the experiment on HOP-92 NSCLC, 33.1%; in the experiment on NCI-H522 lung, 44%; with A549/ATCC NSCLC, 34.4%. Also, the growth with 786-0 renal was -9.95% (active); in the experiment with COLO 205 colon it was 31.8%; with DU-145 prostate, 24.6%; in the experiment on K-562 leukemia, 8.56% (active); in the experiment on MALME-3M melanoma it was 43.2%; with MDA-MB-231 breast, 36.7%. Besides, the growth was 32.3% in the experiment with RXF 393 renal; 45.3% with SF-268 CNS; 26.3% with SF-295 CNS; 27.4% in the experiment on SF-539 CNS; 80.7% in the experiment on UACC-257 melanoma; 61.7% in the experiment with M14 melanoma. Also, the growth in the experiment with HCT-15 colon is 13.7%.
`C#Cc1nc(C2=C(C)C(O)CC2)cs1` (stereo not given): the growth with NCI-H226 lung is 110%; in the experiment on HOP-62 NSCLC, 103%; in the experiment with NCI-H460 lung, 113%; with HOP-92 NSCLC it was 115%; in the experiment on NCI-H522 lung, 97.2%; in the experiment on A549/ATCC NSCLC it was 100%. The growth in the experiment with 786-0 renal was -87.8% (active); with DU-145 prostate, 110%; in the experiment with K-562 leukemia, 114%; with MALME-3M melanoma, 109%; with MDA-MB-231 breast it was 112%; with RXF 393 renal, 95.6%. Also, the growth is 108% in the experiment on SF-268 CNS; 113% with SF-295 CNS; 108% in the experiment with SF-539 CNS; 102% with UACC-257 melanoma; 101% with M14 melanoma; 98.9% in the experiment on HCT-15 colon.
As for `N#Cc1nc(-c2ccccc2)oc1S(=O)(=O)N1CCN(CCc2ccccn2)CC1`, the growth in the experiment with NCI-H226 lung is 98.1%; with HOP-62 NSCLC, 109%; in the experiment with NCI-H460 lung, 100%; with HOP-92 NSCLC, 38.1%; in the experiment on NCI-H522 lung, -66% (active); with A549/ATCC NSCLC, 103%. Also, the growth in the experiment on 786-0 renal was 8.4% (active); in the experiment with COLO 205 colon, 30.1%; in the experiment on DU-145 prostate, 75.4%; in the experiment on K-562 leukemia, 6.82% (active); in the experiment on MALME-3M melanoma, -66.9% (active); in the experiment on MDA-MB-231 breast it was 38.9%. For the same compound, the growth in the experiment on RXF 393 renal is -54.7% (active); with SF-268 CNS it was 109%; with SF-295 CNS, 99.2%; in the experiment with SF-539 CNS it was 68.7%; in the experiment on UACC-257 melanoma it was 77%; in the experiment with M14 melanoma, 15.2%. Besides, in the experiment with HCT-15 colon, the growth was -27.2% (active).
Regarding `COc1ccc(N/N=C/c2c(-c3ccc(S(C)(=O)=O)cc3)nc3ccccn23)cc1`, the growth was 71% in the experiment on NCI-H226 lung; 57.4% in the experiment on HOP-62 NSCLC; 21.8% in the experiment with NCI-H460 lung; 23% in the experiment on HOP-92 NSCLC; 3.48% (active) with NCI-H522 lung; 36.9% in the experiment with A549/ATCC NSCLC. In addition, the growth with 786-0 renal was 48%; in the experiment with COLO 205 colon it was 55.1%; with DU-145 prostate, 40.1%; in the experiment on K-562 leukemia, 8.66% (active); with MALME-3M melanoma, 75.1%; in the experiment on MDA-MB-231 breast, 38.7%. For the same compound, the growth was 79.3% in the experiment with RXF 393 renal; 55.7% in the experiment on SF-268 CNS; 6.91% (active) in the experiment with SF-295 CNS; 55.4% with SF-539 CNS; 70.6% with UACC-257 melanoma; 18.4% in the experiment with M14 melanoma. In the experiment on HCT-15 colon, the growth is 19.3%.
On to `O=C(N/N=C/c1ccc(Cl)s1)c1[nH]c2ccc(Br)cc2c1-c1ccccc1`, for which the growth in the experiment on NCI-H226 lung is 55.9%; with HOP-62 NSCLC, 30.2%; in the experiment with NCI-H460 lung, 3.42% (active); in the experiment with HOP-92 NSCLC, 35.6%; with NCI-H522 lung it was -35.1% (active); in the experiment with A549/ATCC NSCLC, 21.2%. The growth was 7.94% (active) with 786-0 renal; -68.4% (active) in the experiment with COLO 205 colon; 22% in the experiment on DU-145 prostate; 6.77% (active) in the experiment with K-562 leukemia; 53.4% in the experiment on MALME-3M melanoma; 1.52% (active) with MDA-MB-231 breast. Moreover, the growth with RXF 393 renal is 71.7%; with SF-268 CNS, 42.1%; in the experiment with SF-295 CNS it was 15.5%; in the experiment with SF-539 CNS, 3.35% (active); in the experiment on UACC-257 melanoma it was 52%; with M14 melanoma, 5.47% (active). Besides, the growth in the experiment on HCT-15 colon is 15.6%.
On to `Cn1c(SCC(=O)c2cccs2)nc2ccccc2c1=O`, for which the growth in the experiment with NCI-H226 lung is 91.9%; in the experiment on HOP-62 NSCLC it was 85.9%; in the experiment with NCI-H460 lung it was 98.7%; in the experiment with HOP-92 NSCLC it was 87.3%; in the experiment on NCI-H522 lung, 87.8%; in the experiment on A549/ATCC NSCLC, 99.6%. The growth with 786-0 renal was 98.6%; with COLO 205 colon it was 111%; with DU-145 prostate, 105%; in the experiment on K-562 leukemia it was 78.5%; in the experiment on MALME-3M melanoma, 102%; with MDA-MB-231 breast it was 88.2%. In addition, the growth with RXF 393 renal was 107%; in the experiment with SF-268 CNS, 92.7%; with SF-295 CNS, 107%; in the experiment with SF-539 CNS it was 94.6%; with UACC-257 melanoma, 93.4%; with M14 melanoma, 97.8%. For the same compound, the growth in the experiment on HCT-15 colon is 91.1%.
As for `CCCCN1C(=O)/C(=c2\sc3n(c2=O)C2C(NN=3)N(CC)C(=O)N2CC)c2cc(Cl)ccc21` (stereo not given), the growth in the experiment on NCI-H322M lung is 96.3%; with HOP-62 NSCLC, 83.1%; with NCI-H460 lung, 78.5%; with HOP-92 NSCLC, 71.3%; in the experiment on NCI-H522 lung, 46.5%; in the experiment with A549/ATCC NSCLC, 89.3%. Besides, the growth in the experiment with 786-0 renal was 90.7%; with COLO 205 colon, 114%; in the experiment with DU-145 prostate, 94.8%; with K-562 leukemia it was 25.3%; in the experiment on MALME-3M melanoma, 73.9%; in the experiment on MDA-MB-231 breast, 58.3%. Also, the growth with RXF 393 renal was 77%; with SF-268 CNS it was 75.4%; in the experiment on SF-295 CNS it was 62.3%; with SF-539 CNS it was 59.4%; in the experiment on UACC-257 melanoma, 89.4%; in the experiment with M14 melanoma, 70.3%. In addition, in the experiment on HCT-15 colon, the growth was 43.9%.
With `Clc1ccc2c(NCCCN3CCOCC3)c3oc4ccccc4c3nc2c1`, the growth in the experiment on NCI-H226 lung was 45.3%; in the experiment on HOP-62 NSCLC, 66.5%; in the experiment on NCI-H460 lung, 13.8%; in the experiment on HOP-92 NSCLC, 48.7%; in the experiment with NCI-H522 lung, 43.1%; in the experiment on A549/ATCC NSCLC it was 44.3%. Also, the growth in the experiment on 786-0 renal is 28.3%; with COLO 205 colon it was 29.9%; with DU-145 prostate, 31.3%; in the experiment with K-562 leukemia, 13.2%; with MALME-3M melanoma it was 40.6%; in the experiment on MDA-MB-231 breast, 33.8%. For the same compound, the growth is 29.1% in the experiment on RXF 393 renal; 48.6% with SF-268 CNS; 31.3% in the experiment on SF-295 CNS; 26.5% in the experiment on SF-539 CNS; 87.4% in the experiment with UACC-257 melanoma; 42.7% with M14 melanoma. In addition, the growth in the experiment on HCT-15 colon is 21.6%.
